# Rows were chosen to be rich in hits. Some 6.9% of all compounds tested hit in one or more screens of this group.
# JMJD2A Tudor inh = blocks the human JMJD2A Tudor domain | 390,000 tested, 4.4% active | O75164 | Potency, µM (titrated, usually from 114 µM), inactives show at the top dose activity change, negative = inhibition, usual class: inhibitors | AlphaScreen JMJD2A-Tudor / H3K4me3 peptide binding; further: on the % scale 0 is the no-effect control and ±100 the full control effect; nearly all actives have a fitted effect of over 50% in size
# BAZ2B inh = BAZ2B (human) inhibition; AlphaScreen BAZ2B-H3K14Ac peptide displacement; Potency, µM (top dose mostly 114 µM), without a hit: top-dose activity change, negative = inhibition, hits mostly inhibitors; Q9UIF8; AID 504333; 360,000 tested, 4.4% active; further: on the % scale 0 is the no-effect control and ±100 the full control effect; nearly all actives have a fitted effect of over 60% in size
#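 Multi-concentration screen (max 110 uM) measuring displacement of acetylated histone H3 peptide from BAZ2B by AlphaScreen, using 50 nM protein, 50 nM peptide and 10 ug/mL streptavidin donor plus Ni-chelate acceptor beads.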
# L3MBTL1 inh = L3MBTL1 (human) inhibition; Q9Y468; AlphaScreen L3MBTL1–H3K9me1 peptide binding; Potency, µM (top dose mostly 57.1 µM), for the others: top-dose activity, negative = inhibition, actives largely listed as inhibitors; 230,000 tested, 0.66% active; AID 485360; further: on the % scale 0 is the no-effect control and ±100 the full control effect; nearly all actives have a fitted effect of over 60% in size
# Target sequence (Q9Y468 whole entry, looked up): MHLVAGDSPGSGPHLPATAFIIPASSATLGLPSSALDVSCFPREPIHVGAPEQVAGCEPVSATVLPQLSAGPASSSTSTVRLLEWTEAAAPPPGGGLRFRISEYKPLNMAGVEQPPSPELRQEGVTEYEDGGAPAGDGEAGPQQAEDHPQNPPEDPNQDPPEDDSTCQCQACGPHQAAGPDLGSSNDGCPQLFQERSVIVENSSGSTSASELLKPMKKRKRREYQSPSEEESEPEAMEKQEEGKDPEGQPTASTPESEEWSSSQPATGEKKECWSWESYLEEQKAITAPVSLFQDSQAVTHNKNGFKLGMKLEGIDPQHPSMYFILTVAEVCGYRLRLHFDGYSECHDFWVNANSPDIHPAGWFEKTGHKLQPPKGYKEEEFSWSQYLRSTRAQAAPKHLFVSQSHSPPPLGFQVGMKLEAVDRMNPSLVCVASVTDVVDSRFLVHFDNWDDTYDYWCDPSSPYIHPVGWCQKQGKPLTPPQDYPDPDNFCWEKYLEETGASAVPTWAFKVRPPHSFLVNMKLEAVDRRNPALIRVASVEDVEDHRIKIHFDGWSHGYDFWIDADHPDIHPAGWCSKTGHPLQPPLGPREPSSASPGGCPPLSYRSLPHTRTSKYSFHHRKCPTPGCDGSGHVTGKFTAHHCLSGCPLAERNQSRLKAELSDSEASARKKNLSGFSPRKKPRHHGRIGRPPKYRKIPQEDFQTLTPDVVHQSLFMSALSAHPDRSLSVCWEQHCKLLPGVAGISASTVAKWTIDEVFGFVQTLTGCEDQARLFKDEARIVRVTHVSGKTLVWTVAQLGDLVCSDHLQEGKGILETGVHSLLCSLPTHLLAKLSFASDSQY
#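 AlphaScreen assay: L3MBTL1 (50 nM final) was preincubated 30 min at room temperature with biotinylated H3(1-15)K9me1 peptide (75 nM final), then 30 min with library compounds; streptavidin donor and nickel chelate acceptor beads (10 ug/mL final) added, 30 min dark.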
# HP1b chromo inh = HP1-beta chromodomain-methylated histone interaction inhibition; AID 540317; Potency, µM (titrated, usually from 114 µM), without a hit: top-dose activity change, negative = inhibition, usual class: inhibitors; AlphaScreen HP1-beta / biotin-H3K9me3 peptide binding; P83916; 390,000 tested, 0.56% active; further: nearly all actives have a fitted effect of over 70% in size
#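 AlphaScreen: HP1-beta (50 nM) preformed 30 min with biotin-H3(1-18)K9me3 peptide (50 nM) in PBS pH 7.4, 0.01% Tween-20. Compound added for 30 min at RT, then streptavidin donor/nickel chelate acceptor beads (10 ug/mL) for 30 min.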
# PLK1 PBD inh = PLK1 (human) polo-box domain binding inhibition. Potency, µM, for inactives: max response, negative = inhibition, hits mostly inhibitors. Plk1 PBD binding of FITC phosphopeptide, fluorescence polarization. P53350. 360,000 tested, 2.8% active; further: series mostly up to about 57 µM; on the % scale 0 is the no-effect control and ±100 the full control effect; nearly all actives have a fitted effect of over 65% in size
# VDR inhibitor = vitamin D3 receptor (human) inhibition | 400,000 tested, 0.93% active | AID 504847 | Potency, µM, for the others: max response, negative = inhibition, actives largely listed as inhibitors | VDR-SRC2-3 peptide fluorescence polarization, 2 h | P11473; further: on the % scale 0 is the no-effect control and ±100 the full control effect
#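 The screen uses fluorescence polarization to detect compounds that interfere with recruitment of the SRC2-3 coactivator peptide to VDR; plates are read after 2 h at room temperature.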
# * marks the source's active call; other numbers are inactive results; ? = inconclusive; nt = no result shown; [ ] = dose if it differs, or a comment. The call rests on the fitted dose curve; in most records, active means well fitted curve in the direction sought with a large enough effect; inconclusive means small, poorly fitted or top-dose-only effect, or another doubt; inactive means no such curve, though single readings can be large; an effect the other way counts as inactive or inconclusive. Potency means the concentration at half of the fitted maximal effect.
SMILES,JMJD2A Tudor inh,BAZ2B inh,L3MBTL1 inh,HP1b chromo inh,PLK1 PBD inh,VDR inhibitor
CCN(CC)CCNC(=O)c1c(C)oc2ncnc(N3CCOCC3)c12,7.4%,10.5%[57.1 µM],nt,36.0%,nt,14.7%
O=C(CCSCc1cccc(Cl)c1)NCCc1ccccc1,14.2%,4.0%,6.6%,61.3%,2.8%,-3.4%
CCn1ccnc1CN(C)Cc1cn(-c2ccccc2)nc1-c1ccc(OC)cc1F,39.8µM*,-31.3%,-3.3%,-9.1%,-9.1%,5.9%
CN(CCCN(Cc1ccc(Cl)cc1)c1ccc(Br)cn1)C(=S)NCCCc1cnc[nH]1,56.2µM*,nt,nt,?,nt,-10.9%
COc1ccccc1NC(=O)CSc1sc2c(O)cc(=O)[nH]c2c1C#N,?,?,nt,-17.4%,?,7.2%
C=CCN1CCN(C(c2ccc(Cl)cc2)c2nnnn2CCc2ccc(OC)c(OC)c2)CC1 (stereo not drawn),1.2%,-5.7%,-2.4%,73.0%,-11.8%,-6.6%
Cc1noc(/C=C/c2ccco2)c1S(=O)(=O)N1CCC(C(=O)Nc2ccc(F)cc2F)CC1,-13.0%,nt,nt,18.0%,nt,3.8%
CCOc1ccc(CNC(=O)c2ccccc2NC(=O)C2=CSCCO2)cc1,31.6µM*,-16.7%,nt,-1.5%,23.8µM*,?
O=C(O)c1cnc(-c2ccccc2)nc1Sc1cccc(Cl)c1,-9.2%[57.1 µM],2.0%,3.6%,32.1%,29.9µM*,-3.8%
O=C(O)c1ccccc1SC1CC(=O)N(c2cccc3ccccc23)C1=O (stereo not drawn),22.4µM*,?,nt,?,29.9µM*,-20.4%
C=CCc1ccc(OCCn2cncn2)c(OC)c1,5.9%,10.2%,8.5%,34.0%,0.7%,-15.6%
O=C1CC(=O)c2c1cccc2[N+](=O)[O-],nt,50.1µM*,nt,nt,nt,nt
COc1cc(/C=C2\C(=N)N3N=C(S(C)(=O)=O)SC3=NC2=O)ccc1OC(=O)c1cccs1,-3.5%,56.2µM*,nt,30.8%,?,-1.6%
COc1ccc(CN2C(=O)c3cccnc3C2O)cc1 (stereo not drawn),?,39.8µM*,nt,-23.5%,-5.9%,-8.6%
COc1ccc(-n2nnnc2C2CCN(S(=O)(=O)c3cc(Cl)ccc3OC)CC2)cc1,-8.2%,-8.7%,nt,31.8%,nt,18.6%
CCn1cc(/C=C(\NC(=O)c2ccc(OC)c(OC)c2)C(=O)N2CCN(C)CC2)c2ccccc21,?,-27.0%,nt,-0.4%,26.7µM*,?
Fc1cccc(-c2n[nH]c(=S)n2-c2ccccc2)c1,7.94µM*,-35.6%,2.0%[2.29 µM],-22.5%,-13.8%,-3.5%
Cc1ccc(C2=NN=C(NC(=O)C(F)(F)F)SC2)cc1,-29.3%,-2.2%,1.4%,-2.6%,-24.0%,50.1µM*
O=C(O)c1cnc(-c2ccccc2)nc1Sc1ccc(Cl)cc1Cl,-27.9%,1.6%,3.9%,24.5%,26.7µM*,?
Cc1cccc(CC(=O)N2CCCC2)c1,-7.0%,-1.7%,nt,27.8%,-5.8%,2.1%
Cc1cc(O)c2c(c1O)C(=O)[C@]13C(=C2O)C(=O)[C@@H]2[C@@H](O)[C@H]1[C@@H]1[C@H](O)[C@H]3C(=O)C3=C(O)c4c(O)cc(C)c(O)c4C(=O)[C@]312,7.94µM*,nt,4.47µM*,?,29.9µM*,-7.9%
Fc1ccc(NC(=S)NN=C2CCCCCC2)cc1,56.2µM*,?,-10.5%,-24.2%,-1.5%,-4.1%
O=C(NCSc1ccncn1)c1ccccc1,20µM*,?,5.8%,-25.1%,?,-5.5%
C=CCNC(=S)Nc1ccc(OC)c(S(=O)(=O)N2CCOCC2)c1,-5.6%,-7.3%,-7.5%,36.5%,-6.6%,10.7%
Clc1cccc(OCCN2CCCC2)c1,-9.5%,-0.6%,-0.9%,26.2%,-2.6%,-15.7%
COc1ccc(/C=C2\CCC(C3CCCC3)C2=O)c(OC)c1 (stereo not drawn),5.7%,12.3%,nt,42.8%,-0.3%,172.1%
COc1ccc(-c2ccc(C(=O)C3CC3)cc2)cc1,-6.8%,-6.9%,nt,56.7%,-12.2%,2.2%
CCOc1ccccc1NC(=O)CN1C(=O)CC(c2ccco2)Sc2ccccc21 (stereo not drawn),?,?,nt,-14.4%,nt,-12.7%
O=C(CC1CCCC1)Nc1cc(S(=O)(=O)N2CCOCC2)ccc1O,-25.3%,-12.8%,-4.4%,?,5.97µM*,?

# Compound activity deposited in PubChem BioAssay by National Center for Advancing Translational Sciences (NCATS).
